According to the supplement of paper PMC11417369:
± gives the standard deviation of the averaged measurements. Whole data set: some 25,000 sequences, median “ln(normalized median fluorescence intensity)” near 8.6, cut for the highest 2% near 10. The sample holds the highest values, similar sequences and a random draw of the others, so the mix is not that of the screen.

Test system: PfAP2-EXP AP2 domain (GST-tagged)
Experiment: gcPBM binding intensity (ln(normalized median fluorescence intensity)); higher = stronger DNA binding
Summary of the method: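 For binding intensity, the highest Masliner-normalised natural-log median intensity across replicate spots of either probe orientation was taken. Protein bound to the array was stained with Alexa488 anti-GST antibody and scanned at 488 nm. The protein, GST-tagged P. falciparum DNA-binding domains from E. coli at about 25 μg on average, had been applied for 1 h to an Agilent 4 × 180k array of primer-extended double-stranded 36-bp intergenic genomic probes and negative controls.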

Row | Sequence | gcPBM binding intensity (ln)
1 | TACAGATATAAACACACACACATATATATATATATA [CACACA_site4846] | 10.2 ± 0.48
2 | ATTTTTGTTATTACATGTACCCATAATTATTATTAA [XGTACX_site3558] | 9.22 ± 0.44
3 | GACACCTGCATGAAAGTGCAAAATAGAAAAGGAACA [GTGCAC_site9593] | 9.22 ± 0.38
4 | TTAACCACTAAAAGTACACACATATATACCTATATA [CACACA_site6026] | 8.45 ± 0.28
5 | GGCATACACAGACACACACACACACCCACATATATA [CACACA_site591] | 8.79 ± 0.4
6 | TATATATATAAAATATGTACATAAAATTATTTATTT [XGTACX_site7666] | 8.61 ± 0.26
7 | TAAAATATTGTTATTACATGCAACCTTATGAAAAAT [TGCATGCA_site706] | 8.94 ± 0.17
8 | ATGCATATAATTATATGTACATATAAGAAATATATA [XGTACX_site517] | 8.71 ± 0.37
9 | TATAAATAGAGGAAGCGTACATATATATATATATAT [XGTACX_site4993] | 10.1 ± 0.37
10 | TATTATATATTAAATGCATGTAAAAATAATATTAAA [TGCATGCA_site643] | 9.24 ± 0.44
11 | ATATTTTATACTTGCACACAAAATATATTAAAATGG [CACACA_site5139] | 8.47 ± 0.4
12 | ATAATATCTTTATGTGTGCACATATATATATATATA | 10.1 ± 0.38
13 | ATTAAAATCATATACACACCCATATATATATATATA [CACACA_site5050] | 10.1 ± 0.34
14 | TTGTATATATATGGAAAAATATATATATATATATAT [GTGCAC_negctrl_site591] | 10.3 ± 0.29
15 | ATATAAATGTATATGACACACATATATATATATATA [CACACA_site889] | 9.91 ± 0.3
16 | ATATATTTTATTCCTATATATATATATATATATATA [GTGCAC_negctrl_site556] | 10.2 ± 0.49
17 | TATATATATATATATACACACATACATATATATATT [CACACA_site8185] | 10.1 ± 0.4
18 | TATAAATATACACCCACACACATATATAAATAAATA [CACACA_site7717] | 8.93 ± 0.79
19 | TATTTTTTTTTTATATGTACATAATTTCAAATAAAT [XGTACX_site7747] | 8.62 ± 0.48
20 | AGTATATATACACAAGGGGAATACATATACAAAATT [TGCATGCA_negctrl_site244] | 8.89 ± 0.39
21 | TCTTAAAATATATAGGTGCAAAAAAAAAAAAAAAAA | 8.31 ± 0.13
22 | GTATATAATTATATATGTACTAAATAAATATTTTTA [XGTACX_site6062] | 8.29 ± 0.39

Row | Sequence | gcPBM binding intensity (ln)
23 | TATATATATATATATTTTTTTTTTTTATGCACATGG [CACACA_negctrl_site1573] | 10.1 ± 0.36
24 | TTTCAAAAATGAGTTACACACACACGGATATAAATA [CACACA_site7116] | 8.88 ± 0.56
25 | AATCAAAACATTAAAAAGAAAAAATATATATATATA [CACACA_negctrl_site366] | 10.2 ± 0.26
26 | TACATCTTACTACTTATAATATAATATAGTATGAAT [TGCATGCA_negctrl_site8] | 8.21 ± 0.43
27 | TAAGAAAAATATATATGTACACATATATATATATAT [XGTACX_site8542] | 9.97 ± 0.57
28 | TCTTTTAAACAGTACACACACACATATATATATATA [CACACA_site924] | 10.3 ± 0.22
29 | AAATAAATAATTTAATGTACATATATAATATATATA [XGTACX_site1831] | 8.5 ± 0.11
30 | ATATATATATATGATACATGCATATATTTTTTCTTC [TGCATGCA_site216] | 9.99 ± 0.13
31 | AAGGTAAAATATAAGTGTACTTTTTCTTAATCTTCG [XGTACX_site514] | 8.31 ± 0.15
32 | AAAGGAAAAGTTGACTGTACATAAGTAAAAAATAAT [XGTACX_site788] | 9.15 ± 0.42
33 | ATTAAAATATAAGTCACACATATATATATATATATA [CACACA_site6145] | 10.2 ± 0.33
34 | ATTATAACACCTCCCCCCCTTTTTTTATGAAGACCA [CACACA_negctrl_site1043] | 10.6 ± 0.18
35 | TAAAAAATAAAAAAAGCACACACATATATATATATA [CACACA_site8567] | 10.3 ± 0.25
36 | CCTTGATATATATAAAGTACATATATATATATATAT [XGTACX_site4325] | 10.2 ± 0.24
37 | AAAAAAAATACATACATACACACATATATATATATA [CACACA_site912] | 9.98 ± 0.38
38 | TTTTGTTCTAATATGGGAACATAAATATTAAATATA [CACACA_negctrl_site1787] | 8.22 ± 0.45
39 | ATATATATAAATATATGTACTAATATATACATATAT [XGTACX_site2289] | 8.22 ± 0.092
40 | TATAAATATACACCCACACACATATATATATATATA [CACACA_site3745] | 10.2 ± 0.4
41 | ATCTGACAAAAGTGTACACATATATATATATATATA [CACACA_site4814] | 10.2 ± 0.61
42 | TACGTGAAATTATATACACACATAAATATGTCTGTA [CACACA_site3122] | 8.16 ± 0.36
43 | AATACACAAATATATTGTACATATATATATATATAT [XGTACX_site2440] | 9.85 ± 0.34
44 | TTTTTTTTTTTGGTTACACACATTTGTATATTCTCA [CACACA_site134] | 8.69 ± 0.49

Row | Sequence | gcPBM binding intensity (ln)
45 | AAAAAATGATAATATACACACTTATGGGAGAGCGCA [CACACA_site5398] | 8.275 ± 0.078
46 | CAAAATAAAAAATTCACACACATATATATATATATA [CACACA_site2088] | 10.2 ± 0.38
47 | GGATAATATATTAGAACACACATATAGATGTAAAAA [CACACA_site6229] | 8.57 ± 0.54
48 | TTGTATAAAATATGTAGTACAATAATATAACATTTT [XGTACX_site8607] | 8.55 ± 0.2
49 | TAAATATATTTATACACACACACCAAAGCAATAGAT [CACACA_site7393] | 9.12 ± 0.35
50 | AATTTCTATTTTGTGAGTACATACTCCTATTATATA [XGTACX_site3210] | 8.78 ± 0.26
51 | CGAAATCATATGTACACACACATATATATATATATA [CACACA_site2151] | 10.2 ± 0.62
52 | GTCCAATAAGGAAGAGTGCAAAAATTAAATAATATA [GTGCAC_site9751] | 8.76 ± 0.28
53 | ATATATATATATATTTGTACAGATTTATATTATAAT [XGTACX_site7612] | 9.96 ± 0.23
54 | TATATACATAAAATTTGTACATATATATATATATAT [XGTACX_site3214] | 10.1 ± 0.51
55 | CAAAATAAAAAATTCACACACATATAAATATAAATA [CACACA_site7065] | 8.54 ± 0.24
56 | TGTATGAAATATATTACACACATATAAAATCTATAT [CACACA_site6514] | 8.35 ± 0.57
57 | TACAGACATACATACACACATACATACAGACATACA [CACACA_site1941] | 8.66 ± 0.26
58 | ATATATATATATATATGTACATACATACAATCATAT [XGTACX_site6410] | 10.3 ± 0.45
59 | ACATTCACAAAATTTTGTACACATATATATATATAT [XGTACX_site3518] | 10 ± 0.26
60 | TCTTATCATTTTAAATCACACACATATATATATATA [CACACA_site8925] | 10.2 ± 0.16
61 | ATTGCGTGATAATAATGTACAAAAAGTAATTTATAT [XGTACX_site8339] | 8.48 ± 0.45
62 | ATACATATATACATATGTACATATATATATATATAT [XGTACX_site8206] | 9.9 ± 0.39
63 | AGTTCAGAATTGAATAGTACATAAATATAACAAAAT [XGTACX_site650] | 8.88 ± 0.36
64 | AATAATAAAAAAAGTGCACACACATAATATATATAT [CACACA_site9100] | 9.47 ± 0.099
65 | TTACGATTATACAAAAGTACATGTATTACACAATAT [XGTACX_site5138] | 8.6 ± 0.33
66 | AAAAGGAAAAATATCACACATATATATATATATATA [CACACA_site5586] | 10.2 ± 0.34

Row | Sequence | gcPBM binding intensity (ln)
67 | TACGAAATCATATGTACACACACATATATATATATA [CACACA_site5216] | 10.1 ± 0.39
68 | AAAGGGATAACACCAAAAAAAATAAAAATAAAAATA [GTGCAC_negctrl_site680] | 8.61 ± 0.54
69 | ACAAAAATATTATATTGTACATTATTAGTTCATATT [XGTACX_site6750] | 8.5 ± 0.3
70 | CTCAACATATACGTAACACACATATATATATATATA [CACACA_site3838] | 10.2 ± 0.41
71 | AATTATAAAAAAAAAAAAAAAAAAAAAAACTAAATG [CACACA_negctrl_site1379] | 8.11 ± 0.47
72 | TTTATGTGTATTAAGTGTACACATATAGTGTATTTT [XGTACX_site999] | 8.42 ± 0.31
73 | CCAATACATAGAAACTGTACATTATGCATTATACAC [XGTACX_site3531] | 8.79 ± 0.28
74 | TCATATGTTAAATGATGTACATTTAATATAAATAAA [XGTACX_site900] | 8.38 ± 0.15
75 | ATATAATATATATATTGTACATATATTTATAAGCAT [XGTACX_site3726] | 8.38 ± 0.19
76 | CACTAAACATATACACGTACATGCAACGGATTTTTT [XGTACX_site461] | 8.74 ± 0.3
77 | TTTTTATAAAAATGAACACACACATATATATATATA [CACACA_site9160] | 10.2 ± 0.4
78 | TATCATTTTGTATATAGTACATATATAAAATCGTTA [XGTACX_site3875] | 8.35 ± 0.29
79 | AATGAATAATTATTTTGTACATAATATTATATTTAT [XGTACX_site5350] | 8.34 ± 0.36
80 | TCCTTATAAAAATACACACAAACTTTAATTAAAACA [CACACA_site3730] | 8.45 ± 0.58
81 | AACATATACACGAACACACACACATATATATATATA [CACACA_site502] | 10.1 ± 0.38
82 | ATGTAGGTTAATTATTGTACGTAGGGGGTGTATATT [XGTACX_site3973] | 10.2 ± 0.48
83 | ATTTATATATATATAGGTACACATATTTATATATAA [XGTACX_site8487] | 8.23 ± 0.2
84 | ATATATATATATATATGTACATATATATTGTTGATC [XGTACX_site8893] | 10.1 ± 0.26
85 | AAAAAAAAAAAAAAATGTACATAAAAATGATATAAT [XGTACX_site4096] | 8.7 ± 0.55
86 | ATTTTTTCATATTCTACACACGTGAACAAATGTGTC [CACACA_site3007] | 8.69 ± 0.36
87 | TATAAAAATATATTTACACACTATATATATCGAAAG [CACACA_site1700] | 8.52 ± 0.38
88 | GGAATATATATACATACACACATATATATATATATA [CACACA_site1666] | 10.1 ± 0.33
